Screening data as filed in PubChem.
Sampled rows, rich in hits. Any-hit rate of the full collection: about 3.9%.
Peg3 prom inh: reduces Peg3 promoter-driven luciferase expression in HeLa | HeLa PEG-Prom luciferase reporter, luminescence, overnight | inhibition, % at 20 µM | 1.7% of 360,000 active | AID 588405;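 active = inhibition of at least 50% at 20 µM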
CF NFkB inh: cystic fibrosis NF-kB activation inhibition; KKLEB NF-kB-GFP reporter, PAF-induced, GFP fluorescence overnight; inhibition, % at 5 µM; 0.86% of 360,000 active; AID 588850;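 active = at least 50% inhibition at 5 µM, scaled per plate between neutral and stimulator controls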;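 note: PAF is a Pseudomonas aeruginosa culture filtrate used as stimulus; plate controls were PAF-stimulated DMSO wells for no effect and unstimulated DMSO wells for full effect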
TROY signal inh: inhibitors of TROY-dependent NF-kB signaling; inhibition, % at 10 µM; Q293 LMP1-TROYcd NF-kB luciferase reporter, 4 h; 0.98% of 360,000 active;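 active = compounds whose plate-normalised and pattern-corrected inhibition of the luciferase reporter signal at the single screening dose is 50% or more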
TWEAK-Fn14 inh: inhibitors of TWEAK-Fn14 interaction signaling; AID 1159606; 2% of 360,000 active; inhibition, % at 10 µM; TWEAK-stimulated Fn14 reporter cells, luciferase luminescence, 8 h; in the data active = inhibition above about 50%
HIF-2a inh: blocks HIF-2a reporter activity; 786-0 RCC cells HIF-2a reporter, luciferase luminescence, overnight; 0.72% of 360,000 active; inhibition, % at 18.8 µM;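 active = inhibition of the luminescence signal of 40% or more relative to plate controls, in a single-dose primary screen at 18.75 µM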
KKLEB tox: reduces viability of KKLEB cystic fibrosis airway cells; activity change (cytotoxicity), % at 5 µM; AID 602141; KKLEB CF airway cells viability, ATPlite luminescence, overnight; hits give low values; cells stimulated with P. aeruginosa culture filtrate; 0.36% of 360,000 active;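 active = corrected activity change at or below -50% at 5 µM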
Active calls of the source: *; . = not tested or not shown.

SMILES	Peg3 prom inh	CF NFkB inh	TROY signal inh	TWEAK-Fn14 inh	HIF-2a inh	KKLEB tox
O=C(NC(N1CCOCC1)C(Cl)(Cl)Cl)c1ccco1 (configuration not stated)	0	-6	-10	9	10	10
CC1CN(S(=O)(=O)c2ccc(C(=O)Nc3nncs3)cc2)CC(C)O1 (configuration not stated)	-2	1	1	2	0	2
CN(C)/C=N/C(=S)Nc1ccccc1F	-70	-12	.	74*	-67	8
COc1ccc(/C=c2\s/c(=C/C(=O)c3ccc(C)cc3)[nH]c2=O)c(OC)c1	6	1	-2	-37	9	-14
O=C(CCN1C(=O)/C(=C\c2ccccc2)SC1=S)N1CCOCC1	17	5	-28	11	-20	0
Cc1cccc(NC(=O)/C(C#N)=C/c2cn(CC(=O)NCc3ccco3)c3ccccc23)c1	60*	60*	33	-14	2	-63*
COc1cccc(-c2cc3nc(NCc4ccc(C)cc4C)n(C)c(=O)c3s2)c1	-86	29	-7	45	-117	-2
O=S(=O)(c1cnc(Cl)c(Br)c1)N1CCc2ccccc21	69*	-32	28	36	36	10
CCOC(=O)c1ccc(Nc2ccc(-c3ccc(OC)c(OC)c3)nn2)cc1	17	12	29	-18	-4	13
Cc1cnn(C(=O)c2cc(-c3ccccn3)nc3ccc(Cl)cc23)c1	4	-1	0	-4	11	3
Cc1ccc(C)c(C(=O)CCC(=O)O)c1	10	-15	27	8	11	-7
CC1(C)C[C@H]2C3=CCC4[C@@]5(C)CC[C@H](O[C@@H]6O[C@H](C(=O)O)[C@@H](O)[C@H](O)[C@H]6O)[C@@](C)(CO)C5CC[C@@]4(C)[C@]3(C)C[C@H](O)[C@@]2(CO)[C@@H](O)[C@@H]1O (some centres not stated)	8	14	57*	5	14	6
Cc1ccc2c(Cl)cc(Cl)c(O)c2n1	46	52*	36	101*	6	-35
Cc1ccc(-c2nn(-c3ccccc3)cc2NC(=O)CCl)cc1	105*	25	-41	-5	-76	-34
CCOc1ccc(N2C(=O)CC(Cc3ccccc3OC)C2=O)cc1 (configuration not stated)	-7	13	-3	1	13	-8
CCn1cc(S(=O)(=O)Nc2ccc3c(c2)OCCO3)cn1	37	-18	86*	88*	33	8
COc1ccc(CNC(=O)Nc2nc(C(N)Cc3ccc(C(F)(F)F)cc3)cs2)cc1 (configuration not stated)	95*	23	13	-3	2	-8
Cc1ccc(S(=O)(=O)c2c(N)n(CCCO)c3nc4ccccc4nc23)cc1	30	15	64*	28	8	-4
CC(=O)Nc1cc([N+](=O)[O-])ccc1OCc1ccccc1	5	7	-8	10	-44	11
COc1ccc(/C=C/C(=O)NCc2ccccn2)cc1	-39	-11	-22	-2	-55	12
O=C(OCc1cc2ccccc2[nH]c1=O)c1cccs1	-43	7	43	57*	18	13
CC1=C(C(=O)NC2CC(C)(C)Cc3c2cnn3-c2cccc(F)c2)OCCO1 (configuration not stated)	10	8	-15	-1	4	-21
CNC(=O)c1ccc(NC(=O)C2CCN(S(=O)(=O)c3cccc(C(F)(F)F)c3)CC2)cc1	5	31	-5	5	2	-7
COc1ccc(OC)c(NC(=O)C2(C)CCN2Cc2ccccc2OC(F)F)c1 (configuration not stated)	18	32	-4	6	12	-2
CCN1CCN(c2cc(C)c3cc(NC(=S)N(C)Cc4ccccc4)ccc3n2)CC1	24	-14	-9	-3	-1	3
SMILES	Peg3 prom inh	CF NFkB inh	TROY signal inh	TWEAK-Fn14 inh	HIF-2a inh	KKLEB tox
COCCn1c(C)cc(C(=O)CSc2nc3ccccc3c(=O)[nH]2)c1C	-219	10	5	69*	-179	-11
Cc1ccc(NC(=O)c2cc(=O)c3ccccc3o2)cc1S(=O)(=O)N1CCCCC1	42	7	57*	-18	15	-1
CCCn1c2ccccc2c2cnn(CC(=O)NC3CCN(Cc4ccccc4)CC3)c(=O)c21	15	8	-14	-5	-5	0
CCC(c1nnnn1CCOC)N(Cc1ccc(C)cc1)Cc1cc2cc(OC)ccc2[nH]c1=O (configuration not stated)	21	11	11	-8	17	-6
COc1cccc(/C=C2\SC(=S)N(CCCC(=O)Nc3cc(C)on3)C2=O)c1	27	7	2	-36	34	-3
C/C(Cl)=C\Cn1c(NCCc2ccccc2)nc2c1c(=O)n(C)c(=O)n2C	2	8	50*	54*	-3	21
Nc1ccc2oc(-c3ccccc3Cl)nc2c1	-141	-22	-15	51*	14	6
O=C(c1ccc(Cl)cc1)N1CCN=C1c1ccccc1	6	2	-1	1	10	8
Cc1ccc(C(=O)C(=O)c2ccc(C)c(N)c2)cc1N	-12	-9	-7	0	3	6
CCOC(=O)c1ccc2nc(NC(C)=O)sc2c1	-211	7	-52	-9	-213	-8
Clc1ccc(-c2csc3ncnc(NCCN4CCOCC4)c23)cc1	14	44	23	18	22	-13
COc1ccc(CNCCS(=O)(=O)NC2CCCC2)cc1	-4	-3	3	12	5	-1
COc1ccc(NS(=O)(=O)c2cccc(NC(=O)c3ccc(S(=O)(=O)N4CCCCCC4)cc3)c2)cc1	40	-5	45	70*	14	6
O=C(Nc1ccccc1)c1ccccc1NS(=O)(=O)c1ccc(Cl)s1	44	45	63*	23	10	-36
Cc1c(NC(=O)CSc2nnc(-c3ccncc3)n2C)c(=O)n(-c2ccccc2)n1C	-2	-19	-3	10	17	8
COc1ccc(S(=O)(=O)c2ccc(OC)cc2)cc1	8	-10	-11	1	9	4
Clc1cccc(-c2cc3nc4c(c(N5CCN(c6cnccn6)CC5)n3n2)CCCC4)c1	-106	20	26	61*	-115	-14
O=C(CNC(=O)OCc1ccccc1)NCC(=O)NC(Cc1c[nH]c2ccccc12)C(=O)O (configuration not stated)	0	2	51*	-1	17	-7
CCC(CC)COC(=O)C1=C(C)NC(=O)NC1c1cc(OC)ccc1OC (configuration not stated)	5	6	-26	104*	11	-1
